# Measured values from PubChem BioAssay (NCATS).
# A number with no mark means an inactive call. Records with an inconclusive call do not appear. Some of the results follow. Where a call stands in place of a potency, no number is given. Activity calls are given as the source filed them. Unless noted, calls come from the whole dose curve; as a rule, active = well fitted curve in the direction sought with a large enough effect; inconclusive = small, poorly fitted or top-dose-only effect, or another doubt; inactive = no such curve, though single readings can be large; an effect the other way counts as inactive or inconclusive.
# Legend:
# [1] = target: Lethal(3)malignant brain tumor-like protein 1 (Homo sapiens) (UniProt Q9Y468); experiment: qHTS Assay for the Inhibitors of L3MBTL1: Hit Validation (AID 540279); settings: L3MBTL1 methyl-lysine binding inhibition, biochemical qHTS; note: potency is the fitted concentration of half-maximal effect; nearly all actives have a fitted effect of over 70% in size
# Sequence of Lethal(3)malignant brain tumor-like protein 1 (Homo sapiens) (Q9Y468 whole entry, looked up): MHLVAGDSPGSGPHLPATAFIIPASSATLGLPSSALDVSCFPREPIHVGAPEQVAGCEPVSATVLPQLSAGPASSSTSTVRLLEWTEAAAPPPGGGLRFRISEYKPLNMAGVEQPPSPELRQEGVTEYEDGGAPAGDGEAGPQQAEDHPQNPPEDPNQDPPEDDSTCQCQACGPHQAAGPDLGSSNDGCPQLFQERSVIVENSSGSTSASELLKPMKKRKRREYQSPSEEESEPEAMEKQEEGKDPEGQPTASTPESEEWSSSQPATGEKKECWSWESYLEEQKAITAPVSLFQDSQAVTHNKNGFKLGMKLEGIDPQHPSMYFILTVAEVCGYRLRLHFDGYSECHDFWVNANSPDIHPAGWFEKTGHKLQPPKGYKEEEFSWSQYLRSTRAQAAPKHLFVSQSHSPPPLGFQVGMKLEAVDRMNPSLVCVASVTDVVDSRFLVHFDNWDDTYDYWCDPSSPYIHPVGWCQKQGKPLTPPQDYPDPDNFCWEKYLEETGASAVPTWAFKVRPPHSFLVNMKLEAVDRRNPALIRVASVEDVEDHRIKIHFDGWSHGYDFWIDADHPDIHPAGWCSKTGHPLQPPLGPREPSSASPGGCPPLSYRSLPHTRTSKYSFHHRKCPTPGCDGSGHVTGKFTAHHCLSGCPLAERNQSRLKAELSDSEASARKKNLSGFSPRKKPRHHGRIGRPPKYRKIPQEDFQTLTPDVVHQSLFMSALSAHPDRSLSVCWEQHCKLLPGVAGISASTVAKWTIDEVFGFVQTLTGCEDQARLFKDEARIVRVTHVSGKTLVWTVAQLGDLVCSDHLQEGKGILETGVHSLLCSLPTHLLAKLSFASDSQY
# Summary of the method: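 AlphaScreen displacement: 50 nM L3MBTL1 bound to 75 nM biotin-H3K9me1 peptide for 30 min, compound added for 30 min at room temperature, then beads at 10 ug/mL final for 30 min in the dark. Cefsulodin titration served as intraplate control.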
# [2] = target: DNA polymerase iota (Homo sapiens) (UniProt Q9UNA4); experiment: qHTS for Inhibitors of Polymerase Iota: Confirmatory Assay for Cherry-picked Compounds (AID 720496); settings: Pol iota primer extension, TAMRA/BHQ fluorescence; note: potency is the fitted concentration of half-maximal effect
# Summary of the method: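 Step 1: 10 nM Pol iota with compound, 15 min, room temperature. Step 2: 50 nM final quenched DNA substrate added. Step 3: fluorescence (ex 525, em 598 nm) read at 0 and after 10 min.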
# [3] = target: DNA polymerase kappa (Homo sapiens) (UniProt Q9UBT6); experiment: qHTS for Inhibitors of Polymerase Kappa: Confirmatory Assay for Cherry-picked Compounds (AID 720501); settings: purified Pol-kappa, fluorescent strand-displacement substrate; note: potency is the fitted concentration of half-maximal effect
# Summary of the method: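 Strand-displacement fluorescence read-out: TAMRA reporter released from a BHQ-2-quenched template, measured at 525/598 nm over a 10 min kinetic window. Substrate was 50 nM final; enzyme was 10 nM Pol-kappa, preincubated 15 min at room temperature with compound.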
# [4] = target: DNA polymerase eta (Homo sapiens) (UniProt Q9Y253); experiment: qHTS for Inhibitors of Polymerase Eta: Confirmatory Assay for Cherry-picked Compounds (AID 720502); settings: Pol eta primer extension, TAMRA/BHQ fluorescence, 10 min; note: potency is the fitted concentration of half-maximal effect
# Sequence of DNA polymerase eta (Homo sapiens) (Q9Y253 whole entry, looked up): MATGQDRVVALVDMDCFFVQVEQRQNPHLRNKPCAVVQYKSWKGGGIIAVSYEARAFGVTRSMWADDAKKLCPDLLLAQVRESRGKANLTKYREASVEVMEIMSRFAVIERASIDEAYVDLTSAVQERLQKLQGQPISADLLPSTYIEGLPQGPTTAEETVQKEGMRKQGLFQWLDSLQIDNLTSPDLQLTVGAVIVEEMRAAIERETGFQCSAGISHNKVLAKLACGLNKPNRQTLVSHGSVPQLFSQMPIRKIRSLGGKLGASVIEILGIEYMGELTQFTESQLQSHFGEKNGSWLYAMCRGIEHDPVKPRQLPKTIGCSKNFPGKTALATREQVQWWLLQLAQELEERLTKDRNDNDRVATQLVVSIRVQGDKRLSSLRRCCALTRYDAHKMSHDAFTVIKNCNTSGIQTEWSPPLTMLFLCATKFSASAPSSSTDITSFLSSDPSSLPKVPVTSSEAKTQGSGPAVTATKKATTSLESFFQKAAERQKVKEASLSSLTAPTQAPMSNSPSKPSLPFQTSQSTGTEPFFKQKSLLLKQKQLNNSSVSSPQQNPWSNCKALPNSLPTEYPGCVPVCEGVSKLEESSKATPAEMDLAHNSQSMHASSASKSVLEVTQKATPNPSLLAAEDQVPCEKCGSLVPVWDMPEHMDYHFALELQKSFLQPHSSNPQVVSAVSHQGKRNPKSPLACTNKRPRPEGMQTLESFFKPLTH
# Summary of the method: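 Human Pol eta at 10 nM was preincubated with compound for 15 min at room temperature. Reaction was started with TAMRA/BHQ-2-labelled primer-template substrate (50 nM final), with fluorescence read at 0 and 10 min (ex 525, em 598 nm).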
# [5] = target: Rap guanine nucleotide exchange factor 3 (Homo sapiens) (UniProt O95398); experiment: Confirmatory qHTS for antagonist of cAMP-regulated guanine nucleotide exchange factor 3 (EPAC1) (AID 1645880); settings: EPAC1 Rap1B-BODIPY-GDP exchange, fluorescence; activity, negative = inhibition: at 115 µM (top of the series); note: nearly all actives have a fitted effect of over 55% in size; note: potency is the fitted concentration of half-maximal effect
# Sequence of Rap guanine nucleotide exchange factor 3 (Homo sapiens) (O95398 whole entry, looked up): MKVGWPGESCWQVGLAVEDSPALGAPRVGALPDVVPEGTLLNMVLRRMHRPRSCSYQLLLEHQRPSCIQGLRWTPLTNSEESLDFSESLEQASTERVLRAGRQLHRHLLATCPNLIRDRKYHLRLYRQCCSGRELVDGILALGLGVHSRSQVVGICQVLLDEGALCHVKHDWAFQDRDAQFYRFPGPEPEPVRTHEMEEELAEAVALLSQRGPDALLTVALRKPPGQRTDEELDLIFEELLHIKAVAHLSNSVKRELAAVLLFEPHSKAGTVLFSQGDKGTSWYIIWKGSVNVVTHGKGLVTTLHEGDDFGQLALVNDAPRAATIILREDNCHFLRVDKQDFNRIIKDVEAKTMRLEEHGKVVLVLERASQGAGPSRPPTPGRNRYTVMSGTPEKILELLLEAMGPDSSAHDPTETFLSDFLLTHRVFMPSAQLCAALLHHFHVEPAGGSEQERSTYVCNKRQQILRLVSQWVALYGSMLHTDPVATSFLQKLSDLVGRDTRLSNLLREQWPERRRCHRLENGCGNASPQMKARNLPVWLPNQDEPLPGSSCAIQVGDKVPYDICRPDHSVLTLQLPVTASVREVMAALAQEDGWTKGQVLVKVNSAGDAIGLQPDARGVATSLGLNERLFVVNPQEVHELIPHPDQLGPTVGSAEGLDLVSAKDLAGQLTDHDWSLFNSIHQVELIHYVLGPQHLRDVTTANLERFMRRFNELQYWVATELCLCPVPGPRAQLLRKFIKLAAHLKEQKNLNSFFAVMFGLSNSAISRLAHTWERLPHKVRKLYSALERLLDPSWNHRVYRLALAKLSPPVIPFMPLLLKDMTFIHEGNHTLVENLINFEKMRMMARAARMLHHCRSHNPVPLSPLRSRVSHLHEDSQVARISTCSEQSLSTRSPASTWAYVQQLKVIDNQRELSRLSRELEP
# Summary of the method: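 Nucleotide exchange uses 100 nM EPAC1, 250 nM RAP1B-BODIPY-GDP and 50 uM GDP, with compounds in a concentration-titration series. After 5 min at room temperature, fluorescence (480 nm ex/540 nm em) is read every 5 min for 30 min. Data are normalized to control ATA and DMSO.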
# [6] = target: Rap guanine nucleotide exchange factor 3 (Homo sapiens) (UniProt O95398); experiment: Confirmatory qHTS for agonist of cAMP-regulated guanine nucleotide exchange factor 3 (EPAC1) (AID 1645881);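 note: EPAC1 catalysed release of BODIPY-GDP from Rap1B seen as fluorescence loss; nearly all actives have a fitted effect of over 75% in size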
# [7] = target: Rap guanine nucleotide exchange factor 4 (Homo sapiens) (UniProt Q8WZA2); experiment: Confirmatory qHTS for agonist of cAMP-regulated guanine nucleotide exchange factor 4 (EPAC2) (AID 1645884);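 note: nucleotide exchange releases bodipy-GDP from Rap1 and this lowers its fluorescence; nearly all actives have a fitted effect of over 65% in size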
# Sequence of Rap guanine nucleotide exchange factor 4 (Homo sapiens) (Q8WZA2 whole entry, looked up): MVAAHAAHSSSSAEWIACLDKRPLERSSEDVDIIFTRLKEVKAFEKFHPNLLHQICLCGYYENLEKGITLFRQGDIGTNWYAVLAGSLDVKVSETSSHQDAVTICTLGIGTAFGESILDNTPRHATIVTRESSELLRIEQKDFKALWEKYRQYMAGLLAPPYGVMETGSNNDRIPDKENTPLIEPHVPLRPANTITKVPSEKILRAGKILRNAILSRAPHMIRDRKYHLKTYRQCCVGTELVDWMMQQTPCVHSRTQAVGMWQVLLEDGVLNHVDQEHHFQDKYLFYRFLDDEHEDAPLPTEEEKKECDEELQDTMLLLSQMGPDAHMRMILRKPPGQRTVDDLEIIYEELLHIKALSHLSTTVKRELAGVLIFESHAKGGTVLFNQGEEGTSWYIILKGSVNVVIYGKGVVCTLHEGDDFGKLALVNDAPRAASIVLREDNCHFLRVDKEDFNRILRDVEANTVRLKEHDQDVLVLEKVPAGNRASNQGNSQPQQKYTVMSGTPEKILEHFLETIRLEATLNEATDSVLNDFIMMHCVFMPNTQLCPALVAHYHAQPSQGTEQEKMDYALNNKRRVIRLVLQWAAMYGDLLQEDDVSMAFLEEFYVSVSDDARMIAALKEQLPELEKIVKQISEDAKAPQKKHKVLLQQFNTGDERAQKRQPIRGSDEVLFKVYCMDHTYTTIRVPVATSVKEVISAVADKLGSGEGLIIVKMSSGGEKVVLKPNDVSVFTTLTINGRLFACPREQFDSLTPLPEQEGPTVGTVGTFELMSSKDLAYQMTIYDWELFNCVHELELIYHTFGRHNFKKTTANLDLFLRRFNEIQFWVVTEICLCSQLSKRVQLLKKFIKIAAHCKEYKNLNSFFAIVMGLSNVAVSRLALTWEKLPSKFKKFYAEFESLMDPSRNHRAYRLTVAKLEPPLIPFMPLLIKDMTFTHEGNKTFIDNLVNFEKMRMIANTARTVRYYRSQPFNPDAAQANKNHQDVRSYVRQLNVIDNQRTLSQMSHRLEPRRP
# [8] = target: Rap guanine nucleotide exchange factor 4 (Homo sapiens) (UniProt Q8WZA2); experiment: Confirmatory qHTS for antagonist of cAMP-regulated guanine nucleotide exchange factor 4 (EPAC2) (AID 1645885); note: nearly all actives have a fitted effect of over 25% in size; note: potency is the fitted concentration of half-maximal effect
# [9] = target: Rap guanine nucleotide exchange factor 3 (Homo sapiens) (UniProt O95398); experiment: Counterscreen qHTS for antagonist of cAMP-regulated guanine nucleotide exchange factor 3 (EPAC1) (AID 1645888);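 note: fluorescence loss as bound BODIPY-GDP is released from Rap1B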
# Summary of the method: (§1)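 Rap1B-BODIPY-GDP 250 nM + GDP 50 uM; cpds 7-pt, final 9.74 nM–152 uM (activator mode) or from 7.32 nM upwards (inhibitor mode); RT; FI 480/540 nm at 5 and 30 min, then ± cAMP, reread.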
# [10] = target: Rap guanine nucleotide exchange factor 3 (Homo sapiens) (UniProt O95398); experiment: Counterscreen qHTS for agonist of cAMP-regulated guanine nucleotide exchange factor 3 (EPAC1) (AID 1645889); note: nearly all actives have a fitted effect of over 40% in size
# Summary of the method: as §1
# [11] = AP1 Signaling Pathway (AID 357; active = well fitted curve in either direction with a large enough effect, not every such curve was filed as active); settings: ME-180 AP-1-bla reporter, EGF-induced, beta-lactamase ratio, 5 h; at 7.69 µM (top of the series) unless noted
# Summary of the method: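 AP-1-bla ME-180 cells with beta-lactamase reporter under AP-1 response element, stimulated with EC50 EGF; compounds titrated, 5 hours at 37 degrees Celsius. CCF4 read at 460/530 nm ratio; positive and negative modulators judged by AC50.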
# [12] = NFAT Signaling Pathway (AID 444; active = well fitted curve in either direction with a large enough effect, not every such curve was filed as active;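 note: carbachol stimulus at about its EC50 of 1 µM final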); settings: Jurkat NFAT-bla M1, carbachol, beta-lactamase ratio, 5 h; at 7.69 µM (top of the series) unless noted
# Summary of the method: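 Read-out: CCF4 FRET ratio (460 nm/530 nm) after 1 h RT dye loading, used for %activity and AC50 from titration series. Cells: Jurkat NFAT-β-lactamase/M1 line, treated with compound plus 1 uM carbachol for 5 h, 37 °C.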
# [13] = Stat Signaling Pathway (AID 446; active = well fitted curve in either direction with a large enough effect, not every such curve was filed as active;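 note: ME-180 cervical cancer cells given 40 pM IL-6 alongside compound; SIE-controlled beta-lactamase reporter measured as 460/530 nm FRET emission ratio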)
# Summary of the method: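 Reporter line: ME-180 cervical carcinoma, SIE-beta-lactamase. Treatment: compound with 40 pM IL-6, 5 hrs, 37 C, in low-serum OPTI-MEM with 10 mM HEPES pH 7.3. Detection: 460/530 nm fluorescence.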
# [14] = target: Glucocorticoid receptor (Homo sapiens) (UniProt P04150); experiment: GR-GFP Redistribution (AID 450;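 active = compounds whose dose series gives a full or clear partial fitted curve of increased nuclear translocation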; note: potency is the fitted concentration of half-maximal effect); settings: U2OS GR-GFP nuclear translocation, laser cytometry, 2 h
# Sequence of Glucocorticoid receptor (Homo sapiens) (P04150 whole entry, looked up, the tested form may be a part): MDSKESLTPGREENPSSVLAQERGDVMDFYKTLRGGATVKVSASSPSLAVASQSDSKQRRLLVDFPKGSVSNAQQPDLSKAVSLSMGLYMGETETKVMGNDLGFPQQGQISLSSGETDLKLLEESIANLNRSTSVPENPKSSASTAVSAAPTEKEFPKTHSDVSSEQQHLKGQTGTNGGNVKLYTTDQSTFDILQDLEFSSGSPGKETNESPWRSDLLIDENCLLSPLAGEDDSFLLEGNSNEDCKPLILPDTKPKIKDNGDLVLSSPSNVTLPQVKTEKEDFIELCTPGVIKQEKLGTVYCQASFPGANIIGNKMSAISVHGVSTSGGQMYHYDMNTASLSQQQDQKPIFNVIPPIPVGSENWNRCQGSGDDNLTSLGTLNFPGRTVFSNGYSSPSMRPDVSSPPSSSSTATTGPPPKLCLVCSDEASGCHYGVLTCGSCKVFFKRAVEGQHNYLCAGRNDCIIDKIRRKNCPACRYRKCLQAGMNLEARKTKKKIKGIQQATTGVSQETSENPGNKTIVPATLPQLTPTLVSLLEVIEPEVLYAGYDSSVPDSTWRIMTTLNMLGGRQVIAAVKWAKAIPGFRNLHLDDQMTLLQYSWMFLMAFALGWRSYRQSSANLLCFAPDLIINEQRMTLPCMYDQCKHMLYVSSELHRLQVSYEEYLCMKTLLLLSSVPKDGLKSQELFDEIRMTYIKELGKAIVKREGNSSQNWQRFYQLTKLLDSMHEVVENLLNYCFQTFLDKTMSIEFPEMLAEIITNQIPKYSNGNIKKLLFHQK
# [15] = target: Glucocorticoid receptor (Homo sapiens) (UniProt P04150); experiment: GR-EFC Redistribution (AID 451; calls by dose curve; note: potency is the fitted concentration of half-maximal effect); settings: CHO-K1 GR-EFC translocation, beta-gal luminescence, 2 h
# Summary of the method: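 Translocation of GR-ED fusion to nuclear EA restores b-gal, read by luminescence after 1 h room-temperature detection. Engineered CHO-K1 biosensor cells, 1,000/well, exposed 2 h at 37 C to titrations up to 46 uM final.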
# [16] = target: Mitogen-activated protein kinase 10 (Mus musculus) (UniProt Q61831); experiment: JNK3 AlphaScreen Assay (AID 530; active = well fitted curve in either direction with a large enough effect, not every such curve was filed as active;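 note: kinase came from lysate of stimulated human HepG2 cells; signal reports phosphorylation of biotinylated GST-cJun 1-79 at Ser73 with 10 µM ATP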)
# Summary of the method: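 Room-temperature AlphaScreen kinase assay; pre-activated HepG2 lysate as JNK3 source, biotin-GST-cJun(1-79) substrate, 10 uM ATP, compound 15 min preincubation.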
# [17] = target: 3',5'-cyclic-AMP phosphodiesterase 4B (Homo sapiens) (UniProt Q07343); experiment: qHTS Assay for Inhibitors of PDE-IV (AID 607; active = well fitted activation curve with a large enough effect in the main read-out, with a control signal flat, not every such curve was filed as active)
# Summary of the method: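 Cell-based read-out of cAMP via a modified cyclic nucleotide-gated channel and membrane potential dye (535/590 nm) in HEK293 cells expressing PDE4 endogenously. Compounds tested up to 22.9 uM final; 100 uM RO 20-1724 reference.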
# [18] = target: Tumor susceptibility gene 101 protein (Homo sapiens) (UniProt Q99816); experiment: qHTS Assay for Iinhibitors of HIV-1 Budding by Blocking the Interaction of PTAP/TSG101: Hit Validation (AID 651600); note: potency is the fitted concentration of half-maximal effect; nearly all actives have a fitted effect of over 70% in size
# Sequence of Tumor susceptibility gene 101 protein (Homo sapiens) (Q99816 whole entry, looked up, the tested form may be a part): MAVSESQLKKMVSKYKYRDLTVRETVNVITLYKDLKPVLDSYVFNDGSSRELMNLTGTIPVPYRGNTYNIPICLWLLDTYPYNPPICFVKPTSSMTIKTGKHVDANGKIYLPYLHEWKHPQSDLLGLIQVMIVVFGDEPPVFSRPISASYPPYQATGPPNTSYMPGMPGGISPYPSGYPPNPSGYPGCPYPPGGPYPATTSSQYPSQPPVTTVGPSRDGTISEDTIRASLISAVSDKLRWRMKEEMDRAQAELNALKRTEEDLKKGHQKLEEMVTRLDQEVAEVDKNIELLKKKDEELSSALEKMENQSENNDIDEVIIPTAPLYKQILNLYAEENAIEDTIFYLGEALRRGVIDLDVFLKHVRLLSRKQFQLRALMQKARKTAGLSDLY
# Summary of the method: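 Fluorescence polarization binding assay: Tsg101 binding domain (10 uM) mixed with compounds and FITC-labeled PTAP peptide (50 nM) in HEPES pH 7.5, 0.15 M NaCl, 0.01% Tween 20, EDTA, TCEP; 20 min at r.t.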
smiles,measurement,setting,value
Cc1ccc(N=C2NC(=O)/C(=C/C=C/c3ccco3)S2)cc1C,Potency,[1],21.2 µM (active)
same,Potency,[2],47.4 µM (active)
same,Potency,[3],47.4 µM (active)
same,Potency,[4],53.6 µM (active)
same,Potency,[5],12.6 µM (active)
same,Potency,[6],inactive
same,activation,[7],"-4% [at 17.1 µM, percent relative to cAMP agonist control]"
same,Potency,[8],inactive
same,"activity change, negative = inhibition",[9],5.98% [at 30.8 µM]
same,activation,[10],25.8% [at 30.8 µM]
COC(=O)/C(N=Nc1cccc(C(F)(F)F)c1)=C(\C)O,Potency,[5],inactive
same,Potency,[6],inactive
same,activation,[7],"10.2% [at 17.1 µM, percent relative to cAMP agonist control]"
same,Potency,[8],inactive
same,"activity change, negative = inhibition",[9],-9.14% [at 30.8 µM]
same,activation,[10],22.5% [at 30.8 µM]
O=C(COc1ccccc1[N+](=O)[O-])Nc1cccc(C(=O)Nc2ccccc2C(=O)O)c1,Potency,[5],23.9 µM (active)
same,Potency,[6],inactive
same,Potency,[7],inactive
same,Potency,[8],inactive
same,Potency,[9],inactive
same,Potency,[10],inactive
NS(=O)(=O)c1ccc(N=Nc2c[nH]c(=O)c(O)c2)cc1,"activity change, negative = inhibition",[11],8.24%
same,"activity change, negative = inhibition",[12],-22.1%
same,outcome,[13],inactive
same,Potency,[14],> 46 µM
same,Potency,[15],> 9.22 µM
same,"activity change, negative = inhibition",[16],-17.1% [at 11.4 µM]
same,Potency,[17],inactive
same,Potency,[18],18.3 µM (active)
same,Potency,[5],42.6 µM (active)
same,Potency,[6],inactive
same,Potency,[7],inactive
same,Potency,[8],84.9 µM (active)
same,Potency,[9],inactive
same,Potency,[10],inactive
COC(=O)c1ccc(CSc2ccc3nnc(-c4cccc(F)c4)n3n2)o1,Potency,[5],inactive
same,Potency,[6],inactive
same,activation,[7],"-3.47% [at 17.1 µM, percent relative to cAMP agonist control]"
same,Potency,[8],inactive
same,"activity change, negative = inhibition",[9],-19.6% [at 30.8 µM]
same,activation,[10],0.6% [at 30.8 µM]
COC(=O)c1cc(NC(=O)CC2SCCNC2=O)cc(C(=O)OC)c1 (centres undefined),Potency,[5],inactive
same,Potency,[6],inactive
same,activation,[7],"4.81% [at 17.1 µM, percent relative to cAMP agonist control]"
same,Potency,[8],inactive
same,"activity change, negative = inhibition",[9],6.38% [at 30.8 µM]
same,activation,[10],0.776% [at 30.8 µM]
COc1ccc(-n2ccn(Cc3ccc(C)cc3)c(=O)c2=O)cc1OC,Potency,[5],inactive
same,Potency,[6],inactive
same,Potency,[7],inactive
same,Potency,[8],inactive
same,Potency,[9],inactive
same,Potency,[10],inactive
